Assay results reported in PubChem BioAssay AID652105 (National Center for Advancing Translational Sciences (NCATS), 2013).
Among all 330,000 compounds or so, about 4,100 (1.2%) were called active. Not shown: some 2% with an inconclusive outcome. This excerpt belongs to a sample that is enriched for actives. Values without a mark were called inactive. Rule for the calls: active = max response of -50% or lower; inconclusive = between -30% and -50%; inactive = -30% or higher.
% is set by controls: 0 for no effect and ±100 for the full control effect.
Note: value at the top dose of about 77 µM.

Each molecule was assayed against Phosphatidylinositol 5-phosphate 4-kinase type-2 alpha (Homo sapiens) (UniProt P48426) (assay: qHTS for Inhibitors of phosphatidylinositol 5-phosphate 4-kinase (PI5P4K)). Conditions: PI5P4Kalpha enzyme, ADP-Glo luminescence, 60 min; stronger effect = lower value.
Phosphatidylinositol 5-phosphate 4-kinase type-2 alpha (Homo sapiens), sequence (P48426 whole entry, looked up): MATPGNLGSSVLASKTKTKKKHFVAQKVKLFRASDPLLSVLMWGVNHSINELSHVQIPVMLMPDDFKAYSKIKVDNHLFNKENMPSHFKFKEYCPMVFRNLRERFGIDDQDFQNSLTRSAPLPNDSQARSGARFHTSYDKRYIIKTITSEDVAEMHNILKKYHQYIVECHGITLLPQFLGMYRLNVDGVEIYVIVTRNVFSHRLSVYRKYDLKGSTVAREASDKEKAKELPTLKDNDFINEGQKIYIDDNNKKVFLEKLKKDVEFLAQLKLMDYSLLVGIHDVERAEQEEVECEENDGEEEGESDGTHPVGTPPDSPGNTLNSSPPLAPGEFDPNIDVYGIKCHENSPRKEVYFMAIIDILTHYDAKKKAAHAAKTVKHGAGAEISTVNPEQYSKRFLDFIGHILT
In short: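 ADP-Glo luminescence end-point read after a 60 min room-temperature kinase reaction of PI5P4Kalpha plus substrate, initiated with ATP at 5 microM final. Buffer: 0.038 M HEPES pH 7.4, EGTA, 0.1% CHAPS, 5% DMSO.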
In the case of `COc1ccccc1CNc1nc(Nc2ccccc2Cl)c2sccc2n1`, the max response is reported as -3.83%.
`COc1cc(/C=N/NC(=O)c2cc(C)n(-c3ccc(F)cc3)c2C)cc(OC)c1O` was tested, and the max response was -10.7%.
Molecule `COC(=O)c1sc(NC(=O)COC(=O)C2CCC2)c(C(=O)OC)c1C` has a max response of 16.3%.
`CN1OC[C@@H]2CN(S(=O)(=O)c3cccc(C(F)(F)F)c3)[C@H](c3ccc(-c4cc5ccccc5o4)cc3)C[C@@H]21` gave a max response of 4.81%.
In the case of `CC(Sc1nnnn1C)C(=O)NC(=O)NC1CCCCC1` (stereo not given), the max response is reported as -0.0816%.
In the case of `O=C(c1ccccc1)N1CCN(c2cc(-c3ccccc3)nc3cc(-c4cccc(Cl)c4)nn23)CC1`, the max response is reported as 6.72%.
`Nc1nnc(SCC(=O)Nc2ccc3nc(SCC(=O)Nc4ccccc4)sc3c2)s1` showed a max response of -22.9%.
Molecule `Nc1cccc(-c2cncc(N3CCN(Cc4ccccn4)CC3)n2)c1` has a max response of -6.48%.
For `COc1ccc(CC(N)c2csc(NC(=O)Nc3ccc(C(C)C)cc3)n2)cc1` (stereo not given), the max response was -8.9%.
With `COc1cccc(NC(=O)CN(C)C(=O)c2cc(Cl)nc3ccccc23)c1` the max response was 0.592%.
`CCCCc1c(-c2ccc(Cl)cc2)ncn1CCc1ccccc1OC` gave a max response of 19%.
In the case of `CC(=O)N1C[C@@H](CO)[C@@H](N(C)C(=O)c2ccco2)C[C@H]1c1ccccc1`, the max response is reported as -3.57%.
`CCC(c1nnnn1Cc1ccco1)N(CCc1ccccc1)Cc1cc2cccc(C)c2[nH]c1=O` (stereo not given) was tested, and the max response was -1.38%.
Work on `CC(=O)NCC(=O)N(Cc1ccco1)C1(C(=O)NC2CCCC2)CCCCC1` yielded a max response of 1.69%.
`COc1c(C)cc(C(O)c2ncc(-c3cccc(C(F)(F)F)c3)[nH]2)cc1C` (stereo not given) showed a max response of -7.49%.
In the case of `N=c1c2c3c(sc2ncn1N)CCCCC3`, the max response is reported as 0.011%.
`COc1cc(/C=C2/C(=O)NN(c3ccc(F)cc3)C2=O)cc([N+](=O)[O-])c1O` was tested, and the max response was -57.5% (active).
For `Cc1ccc(OCc2n[nH]c(=S)n2-c2ccccc2)cc1`, the max response was -0.211%.
In the case of `CCCCC[C@H](C)N1C[C@@H](COCc2ccccc2)Oc2cc(N3CCC[C@@H]3CO)ccc2S1(=O)=O`, the max response is reported as 11.7%.
`COc1ccc(-c2cc3c(c4c2ccn4C)C2CCC3C2)cn1` (stereo not given) was tested, and the max response was 19.1%.
`CC(C)(C)CC(=O)Nc1nc(C(N)Cc2ccc(C(F)(F)F)cc2)cs1` (stereo not given) was tested, and the max response was 0.168%.
Work on `CCC(c1nnnn1Cc1ccco1)N(Cc1cc2cc(OC)ccc2[nH]c1=O)C1CCCCC1` (stereo not given) yielded a max response of -18.4%.
With `CC(C)NC(=O)C1(C)CCCCN1Cc1cccc(C(F)(F)F)c1` (stereo not given) the max response was 22.3%.
`O=C(COc1ccccc1)Nc1ccc(C(=O)N2CCCC2)cc1` gave a max response of 6.33%.
With `NC(=O)c1c(NC(=O)CSc2nnc(-c3ccco3)n2N)sc2c1CCCC2` the max response was -79.7% (active).
In the case of `CC(C)C1C(=O)N(Cc2cn(CCC3OCCO3)nn2)CCS(=O)(=O)N1Cc1ccc(-c2ccccc2C(F)(F)F)cc1` (stereo not given), the max response is reported as 22.5%.
With `O=C1NC[C@H](CCCCN2CCN(CCc3ccccc3)C(=O)C2=O)N(CC2CCCCC2)C1=O` the max response was -2.74%.
`CC(C)NC(=O)N1Cc2cc(C(=O)NCC(F)(F)F)nc(-c3cccc(-c4cc5ccccc5o4)c3)c2[C@@H]1CCO` was tested, and the max response was 10.9%.
`CC(=O)c1ccc(Nc2nc(C(N)c3ccccc3Cl)cs2)cc1` (stereo not given) showed a max response of 1.57%.
For `CCCOc1ccc(C2C(C(=O)c3ccc(C)o3)=C(O)C(=O)N2CCCn2ccnc2)cc1` (stereo not given), the max response was -23%.
Work on `CN(CC(=O)Nc1cccc(F)c1)C(=O)CC1CCCC1` yielded a max response of 2.62%.
`Cc1cccc(CNC(=O)c2sc(=O)n(Cc3ccccc3C)c2C)c1` was tested, and the max response was 0.532%.
With `CCS(=O)(=O)c1cc([N+](=O)[O-])c(Sc2ccccc2N)s1` the max response was -65.8% (active).
`Cc1cccnc1C(NC(=O)C1CCN(Cc2ccc(Cl)c(Cl)c2)CC1)c1ccc(Cl)cc1` (stereo not given) was tested, and the max response was 13.1%.
With `O=C1NN(c2ccccc2)C(=O)/C1=C/c1ccc(-c2cccc(C(=O)O)c2)o1` the max response was -59.1% (active).
Work on `COc1ccc(NC(=O)c2sc(=O)n(Cc3ccc(S(=O)(=O)N(C)C)cc3)c2C)cc1` yielded a max response of -4.44%.
`O=c1oc2cc(O)ccc2cc1-c1ccc(F)cc1` was tested, and the max response was -58.1% (active).
`CCSc1nc(O)c(C(c2cccc(OC)c2)c2c(O)nc(SCC)[nH]c2=O)c(=O)[nH]1` was tested, and the max response was -58.8% (active).
Work on `COc1cc(OC)cc(-c2nnc(SCC(=O)Nc3ccc(C(=O)O)cc3)s2)c1` yielded a max response of -16.4%.
Molecule `COc1cc(O)c2c(=O)c3c(O)c(O)ccc3oc2c1OC` has a max response of -7.12%.
`NS(=O)(=O)c1ccc(N=Nc2c(O)[nH]c3ccc(Br)cc23)cc1` showed a max response of -0.139%.
With `N#CC1=C(N)Oc2[nH]c(=S)[nH]c(=O)c2C12C(=O)Nc1ccccc12` (stereo not given) the max response was -89.2% (active).
Molecule `CN(C(=O)c1ccccn1)c1nnc(-c2ccccn2)s1` has a max response of 3.64%.
Work on `CC1Cc2[nH][nH]c(=O)c2C(C2CCCC2)O1` (stereo not given) yielded a max response of 0.644%.
`O=C1/C(=C/c2ccc(F)cc2)SC(=S)N1CCCC(=O)N1CCCCC1CCO` (stereo not given) gave a max response of 0.801%.
`COc1cc(=O)[nH]c(=O)n1C(=O)Cc1ccccc1` was tested, and the max response was -54.9% (active).
`CCCCCn1nnnc1C1c2ccccc2C(=O)N1Cc1ccco1` (stereo not given) gave a max response of -0.242%.
With `COc1cccc(NC(=O)NCCN2CCCCC2)c1` the max response was 3.3%.
For `O=C(CCCCCN1C(=O)c2cccc3cccc(c23)C1=O)NCc1ccco1`, the max response was 0.75%.
Molecule `COc1ccc(NC(=O)CSc2nc3ccccc3c(=O)n2C)cc1` has a max response of 0.885%.
Work on `COc1cc2cc(C(=O)N/N=C/c3cccc(OC)c3OC)[nH]c2cc1OC` yielded a max response of 0.853%.
In the case of `O=C(Cn1cnc2c(OCc3ccccc3)ncnc21)NCc1nc2ccccc2[nH]1`, the max response is reported as -52.2% (active).
With `C/C(=N\NC(=O)c1ccc(NS(=O)(=O)c2cccs2)cc1)c1ccc2ccccc2c1` the max response was -63% (active).
In the case of `O=c1[nH]c(=O)n(Cc2ccco2)c2c1C(C(F)(F)F)(C(F)(F)F)N=C(c1ccco1)N2`, the max response is reported as -76.9% (active).
`O=[N+]([O-])c1ccc(N2CCOCC2)cc1` was tested, and the max response was 2.48%.
`CCOC(=O)C1(C)CCCN(C(=O)c2ccc(F)c(Cl)c2)C1` (stereo not given) was tested, and the max response was -14.5%.
Work on `Cc1nn(CC(=O)Nc2ccc(F)cc2)c(=O)c2ccccc12` yielded a max response of -3.79%.
With `CCn1c(SC)nc(O)c(C(c2ccc(OC)c(O)c2)c2c(O)nc(SC)n(CC)c2=O)c1=O` the max response was -12.5%.
`Fc1ccc(/C=N/n2c(COc3ccccc3)n[nH]c2=S)cc1` showed a max response of 5.11%.
`CCCCN(C=O)c1c(CC)nc2c(OCc3ccccc3C(=O)OC)cccn12` gave a max response of -7.91%.
In the case of `O=C(N/N=C\c1cc(Br)c(Br)o1)C1COc2ccccc2O1` (stereo not given), the max response is reported as 1.1%.
Work on `CC(C)C[C@@H](COCc1ccc(Cl)cc1)N1CCN(C(=O)c2ccc(Cl)cc2Cl)CCC1=O` yielded a max response of 15.2%.
For `CCC(C(=O)NC(C)(C)C)n1c(-c2ccccc2)nc2ccccc21` (stereo not given), the max response was 1.82%.
Molecule `NC(Cc1ccccc1)c1csc(Nc2cc(Oc3ccccc3)ncn2)n1` (stereo not given) has a max response of 1.15%.
Molecule `COc1cccc(-c2nc3nc(C)cc(C)n3c2NC2CCCCC2)c1` has a max response of -7.02%.
`O=C(c1ccc(C(F)(F)F)cc1)N1CCC(=O)N([C@H](COCc2ccccc2)Cc2ccccc2)CC1` was tested, and the max response was 5.29%.
Molecule `O=C(CNC(=O)Cc1ccccc1)N=Nc1c(O)[nH]c2ccc(Br)cc12` has a max response of -6.57%.
`CC(CNC(=O)c1ccc(Br)o1)NC(=O)c1ccc(Br)o1` (stereo not given) was tested, and the max response was -54.6% (active).
In the case of `S=c1[nH]nc2c3c4c(sc3ncn12)CCCC4`, the max response is reported as -58.2% (active).
Molecule `Clc1ccccc1Nc1nc(NCc2cccs2)nc2ccsc12` has a max response of -4.54%.
For `COc1ccc(-c2cc3nc(NCCOc4ccccc4)ccn3n2)cc1`, the max response was 23.5%.
In the case of `NC1=CC(=O)C(=O)c2cccnc21`, the max response is reported as -50.3% (active).
`CCCOc1ccc(F)cc1-c1cc(C(=O)Nc2ccc(F)cc2)[nH]n1` was tested, and the max response was 0.345%.
In the case of `CC(=O)c1c(C)[nH]c(=S)c(C#N)c1-c1ccc(F)cc1`, the max response is reported as -20.4%.
Work on `COCCNc1ncnc2c1ncn2[C@H]1CN(Cc2ccc(OC)cc2)C[C@@H](CO)O1` yielded a max response of 2.79%.
`O=C(Nc1nc(-c2ccncc2)cs1)C1COc2ccccc2O1` (stereo not given) was tested, and the max response was -62.8% (active).
In the case of `Cc1cc(NC(=O)Nc2ccccc2[N+](=O)[O-])no1`, the max response is reported as -55.9% (active).
Work on `CC(=O)Nc1cc(-c2ccccc2F)cn2c(-c3cccc(C(F)(F)F)c3)cnc12` yielded a max response of -3.13%.
`Cc1c(C(=O)N/N=C/c2ccccc2)[nH]c2c([N+](=O)[O-])cccc12` gave a max response of -0.171%.
In the case of `CCCc1[nH]nc2c1C(c1ccc(Br)s1)C(C#N)=C(N)O2` (stereo not given), the max response is reported as -24.7%.
`Cc1ccc(C(C[N+](=O)[O-])c2c(C)cc3ccccn23)cc1` (stereo not given) gave a max response of 3.11%.
Work on `CC(C)[C@H](NC(=O)c1ccccc1F)C(=O)Nc1cccc(S(=O)(=O)N2CCOCC2)c1` yielded a max response of 0.136%.
Molecule `CC(=O)N1c2ccc(S(=O)(=O)N(C)CC(=O)N(C)Cc3ccccc3)cc2CC1C` (stereo not given) has a max response of -1.34%.
`C[C@@H]1CN([C@H](C)CO)C(=O)CCCn2cc(nn2)CO[C@H]1CN(C)S(C)(=O)=O` was tested, and the max response was 6.16%.
`CC(C)Cn1c(SCC(=O)Nc2ccc(Cl)cc2F)nc(O)cc1=O` showed a max response of 3.57%.
In the case of `COc1ccc(S(=O)(=O)N(C)C[C@H]2OCc3cnnn3CCCC(=O)N([C@H](C)CO)C[C@H]2C)cc1`, the max response is reported as 3.6%.
`Cc1cc(NC(=O)CSc2nnc(-c3ccco3)n2N)no1` showed a max response of -9.01%.
Molecule `Cc1ccc(C(=O)Nc2ccc3c(c2)OCO3)cc1S(=O)(=O)N1CCCCC1` has a max response of 0.934%.
With `C=CCC[C@@H](CCCCC)OC(=O)/C=C/[C@@H](O)[C@H](O)C[C@H](O)CC=C` the max response was 17.3%.
For `Cc1cccc(C)c1Cn1c(C)c(C(=O)NCc2cccc(Cl)c2)sc1=O`, the max response was 9.15%.
In the case of `CCC(C)CN1C(=O)CSCC1(C)C(=O)NCc1ccccc1` (stereo not given), the max response is reported as -2.56%.
For `CN(C(=O)COC(=O)c1cc(-c2ccco2)nc2ccccc12)C1CCS(=O)(=O)C1` (stereo not given), the max response was -66.2% (active).
`O=c1[nH]c2cccnc2n1-c1ccc([N+](=O)[O-])cc1` was tested, and the max response was 3.06%.
In the case of `COc1ccc(CCNC(=O)CN(c2ccccc2)S(=O)(=O)c2ccccc2)cc1`, the max response is reported as -3.29%.
In the case of `Cc1ccc2[nH]cc(CCCN3C(=O)c4ccccc4C3=O)c2c1`, the max response is reported as -7.36%.
For `CSc1nnc(SCc2nc3sc(C(=O)O)c(C)c3c(=O)[nH]2)s1`, the max response was -79.5% (active).
For `CC(C)Nc1nc(NCCOc2ccccc2Cl)c2sccc2n1`, the max response was -24.4%.
Molecule `COc1ccc(C(O)C(O)(C(=O)OC(C)C)c2ccc(C)cc2)cc1` (stereo not given) has a max response of -0.92%.
`C#CCOCCOCCOCCNc1nc(N2CCN(C(=O)[C@H](C(C)C)n3cc(CCO)nn3)CC2)nc(N2CCN(C(=O)[C@H]([C@@H](C)CC)n3cc(CCCN=C(N)N)nn3)CC2)n1` gave a max response of -3.39%.
With `CCOc1ccc(-n2c(O)c(/C=N/c3ccnn3Cc3ccncc3)c3ccccc3c2=O)cc1` the max response was 1.64%.
`Cc1ccnc(SC2CC(=O)N(c3ccccc3)C2=O)n1` (stereo not given) gave a max response of -1.33%.
Molecule `CC(=O)Nc1cc(-c2ccc(N3CCN(C)CC3)cc2)cn2c(-c3ccc(F)cc3)cnc12` has a max response of -9.82%.
For `O=C(Nc1cc(Br)ccc1F)c1nc[nH]c1C(=O)NCc1ccccc1`, the max response was 32.1%.
For `CC(C)c1ccc(Nc2nnc(SCC(=O)c3nnc(-c4ccccc4)o3)s2)cc1`, the max response was -79.1% (active).
For `O=c1[nH]c(/C=C/c2cccc(Br)c2)nc2ccccc12`, the max response was -0.363%.
